Assay outcomes deposited in PubChem BioAssay by National Center for Advancing Translational Sciences (NCATS).
In the library only some 4.2% were active in any assay of this set; here they are far more common.
PLK1 PBD inh = qHTS for Inhibitors of PLK1-PDB (polo-like kinase 1 - polo-box domain): Primary Screen. Plk1 PBD binding of FITC phosphopeptide, fluorescence polarization. Potency, µM, inactives show max response, negative = inhibition, actives largely listed as inhibitors. 2.8% of 360,000 active. AID 720504, 2013; also: series mostly up to about 57 µM; nearly all actives have a fitted effect of over 65% in size
VDR inhibitor = Inhibitors of the vitamin D receptor (VDR): qHTS; VDR-SRC2-3 peptide fluorescence polarization, 2 h; Potency, µM, for inactives: max response, negative = inhibition, usual class: inhibitors; 0.93% of 400,000 active; AID 504847, 2011; Vitamin D3 receptor (Homo sapiens), P11473
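The screen uses fluorescence polarization to detect compounds that interfere with recruitment of the SRC2-3 coactivator peptide to VDR; plates are read after 2 h at room temperature.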
12-LOX inh = Primary qHTS assay for inhibitors of human arachidonate 12S-lipoxygenase (ALOX12): Round 2; Potency, µM (titrated, usually from 108 µM), for the others: top-dose activity change, negative = inhibition, usual class: inhibitors; purified 12hLO, xylenol orange hydroperoxide absorbance; 1.1% of 580,000 active
Target sequence (P18054 whole entry, looked up): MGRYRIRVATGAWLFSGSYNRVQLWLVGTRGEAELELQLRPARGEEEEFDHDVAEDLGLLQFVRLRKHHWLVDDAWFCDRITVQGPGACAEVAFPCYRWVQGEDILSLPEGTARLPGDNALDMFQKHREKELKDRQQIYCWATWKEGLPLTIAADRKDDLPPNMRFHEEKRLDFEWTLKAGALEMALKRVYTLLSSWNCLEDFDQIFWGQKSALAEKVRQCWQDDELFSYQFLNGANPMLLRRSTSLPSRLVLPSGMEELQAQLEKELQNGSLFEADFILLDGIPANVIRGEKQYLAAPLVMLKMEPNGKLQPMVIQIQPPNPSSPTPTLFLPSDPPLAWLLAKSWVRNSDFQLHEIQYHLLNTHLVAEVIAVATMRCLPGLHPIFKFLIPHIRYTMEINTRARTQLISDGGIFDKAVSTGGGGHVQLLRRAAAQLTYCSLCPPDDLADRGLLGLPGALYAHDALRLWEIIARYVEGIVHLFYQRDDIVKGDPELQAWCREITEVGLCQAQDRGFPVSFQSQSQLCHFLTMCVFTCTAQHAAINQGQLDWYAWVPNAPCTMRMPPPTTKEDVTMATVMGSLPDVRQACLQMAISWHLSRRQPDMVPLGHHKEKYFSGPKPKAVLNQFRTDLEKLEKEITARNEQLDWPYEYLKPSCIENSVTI
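Purified human 12hLO at 150 nM in 25 mM Hepes, 0.01% Triton X-100, pH 7.0, preincubated 15 min at room temperature with compound. Reaction started with 40 uM arachidonic acid, 30 min at room temperature. Hydroperoxide measured by Fe-xylenol orange, 573/405 nm absorbance ratio.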
Sfp inh = qHTS Assay for Inhibitors of Bacillus subtilis Sfp phosphopantetheinyl transferase (PPTase); 4'-phosphopantetheinyl transferase ffp (Bacillus subtilis), Q9F4F7; Biochemical Sfp PPTase activity, qHTS; Potency, µM, for inactives: largest response in the series, negative = inhibition, usual class: inhibitors; 3.5% of 310,000 active;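 also: the enzyme is Sfp with the accession as filed and its product quenches rhodamine fluorescence; 0% = enzyme reaction without inhibitor and -100% = no enzyme wells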
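Step 1, compound plus 15 nM Sfp-PPTase, 15 min, room temperature. Step 2, add rhodamine-CoA (5 uM) and BHQ-2-YbbR (12.5 uM). Step 3, read 525/598 nm fluorescence at 0 and 30 min.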
Starred values were filed as active, the others as inactive; [ ] = dose if it differs, or a comment. Calls follow the shape of the dose curve; as a rule, active = well fitted curve in the direction sought with a large enough effect; inconclusive = small, poorly fitted or top-dose-only effect, or another doubt; inactive = no such curve, though single readings can be large; an effect the other way counts as inactive or inconclusive. Unless noted, % is scaled to controls: 0 for no effect and ±100 for the full control effect; potency is read from the fitted curve at half-maximal effect.

CN(NC(=O)c1ccccc1F)c1ncccc1[N+](=O)[O-] was read as PLK1 PBD inh -12.0%, VDR inhibitor -19.3%, 12-LOX inh 13.5% and Sfp inh 11.8%.
`CC(C)Oc1ccc(C(=O)Nc2ccccc2N2CCCC2)cc1` gave PLK1 PBD inh 26.7µM*, VDR inhibitor -7.7%, 12-LOX inh 22.4% and Sfp inh 3.2%.
O=c1c(-c2ccco2)nc2ccccc2n1C(CCc1ccccc1)c1nc2ccccc2[nH]1 (centres undefined) was read as PLK1 PBD inh 2.99µM* and 12-LOX inh inconclusive.
Screening CC(C)CNc1nc(-c2ccc3c(c2)CCC(=O)N3)cs1 returned 12-LOX inh 12.6µM*.
Screening O=C(Nc1ccc(C(F)(F)F)cc1)C1CCN(c2nc3ccccc3o2)CC1 returned 12-LOX inh -3.3%.
For Cn1c(NN)nc2ccccc2c1=O the results were PLK1 PBD inh 3.5%, VDR inhibitor -4.9%, 12-LOX inh 12.0% and Sfp inh 17.8µM*.
Screening CCOc1ccc(C(=O)c2cn(Cc3cccc(OC)c3)c3cc4c(cc3c2=O)OCO4)cc1 returned VDR inhibitor 5.3% and 12-LOX inh 0.8%.
For Cc1ccc(/C=N/N2CCN(C3c4ccccc4-c4ccccc43)CC2)o1 the results were PLK1 PBD inh -13.0%, VDR inhibitor -16.4%, 12-LOX inh inconclusive and Sfp inh 17.8µM*.
For COc1cccc2sc(NN)nc12 the results were PLK1 PBD inh -15.8%, VDR inhibitor inconclusive, 12-LOX inh inconclusive and Sfp inh 50.1µM*.
CCOC(=O)C(Cc1ccccc1)C1(C)Oc2ccccc2O1 (centres undefined) was read as PLK1 PBD inh -18.8% and 12-LOX inh 10.1%.
`COCCNC(=O)CC(NS(=O)(=O)c1ccc(C)cc1)c1ccco1` (centres undefined) gave PLK1 PBD inh 0.7%, VDR inhibitor -12.7%, 12-LOX inh 0.0% and Sfp inh -21.5%.
O=C(Cc1nc(=O)c2ccccc2s1)Nc1ccccc1 was read as PLK1 PBD inh 2.1%, VDR inhibitor -8.2%, 12-LOX inh -27.7% and Sfp inh 23.9%.
CN1CCN(/C=N/c2c(C#N)cnn2-c2ccccc2)CC1 was read as PLK1 PBD inh 26.7µM*, VDR inhibitor -0.4%, 12-LOX inh 292.0%[57.4 µM] and Sfp inh 7.1%.
For O=C(O)Cn1c(O)c(C=Nc2ccccc2)sc1=S the results were PLK1 PBD inh -2.8%, VDR inhibitor -3.9%, 12-LOX inh inconclusive and Sfp inh -4.4%.
CC(C(=O)OCC(=O)c1ccccc1)N1C(=O)c2ccccc2C1=O (centres undefined) was read as PLK1 PBD inh 29.9µM*, VDR inhibitor inconclusive, 12-LOX inh 1.6% and Sfp inh -8.2%.
For CCN(c1ccccc1)S(=O)(=O)c1ccc(N2CCN(c3ccc(O)cc3)CC2)nc1 the results were PLK1 PBD inh -1.7%, VDR inhibitor -2.1% and 12-LOX inh 20µM*.
For COc1cccc(C2=CC(=O)CC(c3ccco3)C2)c1 (centres undefined) the results were PLK1 PBD inh -15.3%, VDR inhibitor inconclusive and 12-LOX inh 35.5µM*.
Screening Cc1cccc(C(=O)NC2C(=O)NNC2c2ccc(Cl)cc2)c1 (centres undefined) returned PLK1 PBD inh -26.7%, VDR inhibitor inconclusive, 12-LOX inh 14.1µM* and Sfp inh -11.5%.
For CCN(CC)C(=S)SCC(=O)c1ccc(Br)cc1 the results were PLK1 PBD inh 2.7%, VDR inhibitor -14.5%, 12-LOX inh inconclusive and Sfp inh -11.4%.
Screening Oc1c(N=Nc2nn[nH]n2)ccc2ccccc12 returned PLK1 PBD inh 16.8µM* and 12-LOX inh inconclusive.
`O=C(N/N=C/c1ccc(N2CCOCC2)o1)c1cccc(F)c1` gave PLK1 PBD inh -16.2%, VDR inhibitor 39.8µM*, 12-LOX inh -1.9% and Sfp inh 8.91µM*.
Screening CCOC(=O)C1/C(=N\O)CC(C)(O)C(C(=O)OCC)C1c1ccc(N(C)C)cc1 (centres undefined) returned PLK1 PBD inh -2.8%, VDR inhibitor 1.9%, 12-LOX inh -13.0% and Sfp inh 50.1µM*.
`CCN(CC)S(=O)(=O)c1ccc(N2CCOCC2)c(NC(=O)c2ccccc2)c1` gave PLK1 PBD inh -5.5%, VDR inhibitor 15.0%, 12-LOX inh 7.1% and Sfp inh -4.1%.
For CC1(C)C=C2C(=NN(c3ccccc3)C(N)=C2C#N)CO1 the results were PLK1 PBD inh inconclusive, VDR inhibitor inconclusive, 12-LOX inh 0.0% and Sfp inh 44.7µM*.
For c1cncc(-c2csc(-c3cccnc3)n2)c1 the results were PLK1 PBD inh 6.2%, VDR inhibitor 1.5%, 12-LOX inh 7.0% and Sfp inh 12.0%.
Screening CC(C)Oc1ccc(OCCn2c(S(=O)(=O)O)nc3c(N)ncnc32)cc1 returned PLK1 PBD inh -8.3%, VDR inhibitor -13.9%, 12-LOX inh -13.3% and Sfp inh 9.7%.
Screening Cc1ccccc1NC(=O)CNC(=O)Cc1cccc2ccccc12 returned PLK1 PBD inh -4.7%, VDR inhibitor -13.3% and 12-LOX inh 7.1%.
`CCCC(C)c1nnc(NC(=O)CN2C(=O)c3ccccc3C2=O)s1` (centres undefined) gave PLK1 PBD inh 26.7µM*, VDR inhibitor -16.0%, 12-LOX inh inconclusive and Sfp inh 44.7µM*.
Screening Cc1cc(C)cc(NC(=O)C2CCN(c3nc4ccccc4nc3C(F)(F)F)CC2)c1 returned VDR inhibitor 6.8% and 12-LOX inh -24.8%.
c1ccc(CNc2ncncc2-c2ccoc2)cc1 was read as VDR inhibitor 50.1µM*, 12-LOX inh inconclusive and Sfp inh -6.9%.
`CCCCCCCCN1C(=O)[C@H](CC(=O)NCc2ccc(C)o2)C[C@@]2(C(=O)OC)CC(C)(C)CC=C12` gave PLK1 PBD inh -12.6% and 12-LOX inh 39.8µM*.
Screening Cc1c(C(C)(C)C)c(C=S)n2ccccc12 returned PLK1 PBD inh inconclusive, VDR inhibitor -18.3%, 12-LOX inh inconclusive and Sfp inh 50.1µM*.
Screening Cc1cc(C(=O)OC(C)C(=O)NC2CCCCC2C)c2ccccc2n1 (centres undefined) returned PLK1 PBD inh -6.5% and 12-LOX inh 1.2%.
`COc1cc(NC(=O)COc2ccccc2[N+](=O)[O-])ccc1NC(=O)c1cccs1` gave PLK1 PBD inh -0.1%, VDR inhibitor 2.7%, 12-LOX inh 0.9% and Sfp inh 15.8µM*.
Screening FC(F)(F)c1cccc(CN2CCN(c3ncccn3)CC2)c1 returned PLK1 PBD inh 2.2%, VDR inhibitor 13.4% and 12-LOX inh 19.0%.
Screening O=c1[nH]c(C2CCN(CC3CCCCC3)CC2)nn1Cc1ccccc1 returned 12-LOX inh 81.8%.
For CN(C)S(=O)(=O)c1cccc(NC(=O)CSc2cccc3cccnc23)c1 the results were PLK1 PBD inh 10.6µM*, VDR inhibitor -6.0%, 12-LOX inh inconclusive and Sfp inh -1.9%.
For CC(C)C1COc2cc3oc(=O)ccc3cc2O1 (centres undefined) the results were VDR inhibitor 6.9% and Sfp inh 7.6%.
For Cc1ccc2c(c1)C=C(C(=O)Nc1ccc3oc(=O)ccc3c1)C=CO2 the results were 12-LOX inh -24.2%.
